# Screens from PubChem BioAssay.
# TEAD-YAP block: TEAD-YAP interaction inhibition; HEK-TIYL cells, TEAD-Gal4/YAP UAS-luciferase luminescence; inhibition, % at 9.12 µM; 640,000 tested, 1.4% active; AID 1259422; in the data active = inhibition above about 32%;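 also: 0% = median of test compound wells and 100% = reference inhibitor wells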
# FBW7 act: activators of human E3 ligase FBW7; AlphaScreen FBW7–phospho-cyclin E peptide binding, activator screen; normalized activity (activation), % at 26.1 µM; 650,000 tested, 0.13% active; in the data active = normalized activity above about 1.9%;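 also: purified mutant Fbw7 with reduced substrate affinity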
# MITF inh: inhibitors of human MITF | O75030 | 650,000 tested, 0.91% active | inhibition, % at 2.6 µM | AlphaScreen MITF homodimerization, bead proximity signal; in the data active = inhibition above about 50%;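 also: 0% = vehicle wells with protein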
# GPR151 activ: activates the human receptor GPR151; 650,000 tested, 1% active; PathHunter beta-arrestin GPR151 cells, luminescence; Q8TDV0; activation, % at 11.2 µM; in the data active = activation above about 4.9%;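 also: 0% = median of compound wells and 100% = cells with positive control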
# Target sequence (Q8TDV0 whole entry, looked up): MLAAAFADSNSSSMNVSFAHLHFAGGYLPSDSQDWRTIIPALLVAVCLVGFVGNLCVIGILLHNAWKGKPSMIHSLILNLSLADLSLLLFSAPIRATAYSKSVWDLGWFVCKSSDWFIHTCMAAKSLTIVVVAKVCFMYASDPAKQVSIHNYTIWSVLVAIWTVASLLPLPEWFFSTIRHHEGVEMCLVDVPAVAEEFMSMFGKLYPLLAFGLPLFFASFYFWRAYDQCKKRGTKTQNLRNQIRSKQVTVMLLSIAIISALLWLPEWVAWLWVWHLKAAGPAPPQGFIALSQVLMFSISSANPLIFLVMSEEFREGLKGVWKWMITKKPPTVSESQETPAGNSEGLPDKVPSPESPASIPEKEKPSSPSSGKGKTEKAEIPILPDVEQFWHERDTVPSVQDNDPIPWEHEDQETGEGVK
# MITF inh conf: confirmation of human MITF inhibitors | inhibition, % at 2.6 µM | shares compounds with MITF inh | AID 1259372 | AlphaScreen MITF homodimerization, biotin/His-MITF beads | 4,700 tested, 16% active;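 active = inhibition above a cutoff derived from the DMSO control wells, cut at about 28% in these data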;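 also: 0% = MITF dimer wells with DMSO only; inhibitors lower the bead chemiluminescence by keeping MITF from dimerizing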
# AS interf DR: optically interferes with AlphaScreen signal in dose response; shares compounds with MITF inh; AlphaScreen optical interference counterscreen, cell-free; IC50, µM; 480 tested, 6% active; AID 1259373; call rule not given here
# AS interf ctr: optically interferes with AlphaScreen signal; 4,700 tested, 7.6% active; LysRS AlphaScreen counterscreen, signal interference, triplicate; shares compounds with MITF inh; inhibition, % at 2.6 µM;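 active = inhibition above a cutoff derived from the DMSO control wells, cut at about 30% in these data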
# GPR151 confirm: human GPR151 activation, confirmation screen. GPR151 PathHunter beta-arrestin cells, luminescence, 90 min; % of EA-reagent control over plate median. 6,700 tested, under 10 active. AID 1508609. activation, % at 11.2 µM. shares compounds with GPR151 activ;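 active = mean percent activation across replicates above the confirmation screen cutoff of 4.91%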
# GPR119 counter: counter-screen for GPR151 activators: effect on human GPR119; shares compounds with GPR151 activ; GPR119 PathHunter beta-arrestin cells, luminescence, 90 min; 0 = compound-well median, 100 = enzyme-acceptor control; activation, % at 11.2 µM; 6,700 tested, 0.3% active;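 active = mean percent activation in the counterscreen above 29.09%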;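 also: counterscreen on off-target GPR119 to flag nonselective hits from the GPR151 activator screen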
# Numbers without * were called inactive; x = no result shown. Rows were chosen to be rich in hits. Some 3.5% of all compounds tested hit in one or more screens of this group.
SMILES,TEAD-YAP block,FBW7 act,MITF inh,GPR151 activ,MITF inh conf,AS interf ctr,others
C=CCc1cccc(C)c1OCCCN1CCCC1,7.6,0.7,56.7*,-0.2,15.9,15.6,
Clc1nc(NC2CC2)c2[nH]cnc2n1,-4.1,-0.1,0.1,-0.5,x,x,
COc1cc(OC)c(OC)cc1CN1CCN(Cc2cc(OC)c(OC)cc2[N+](=O)[O-])CC1,1.7,-0.2,62.4*,-0.3,4.9,14.8,
Cc1ccc(C)c(N2CCN(C(=O)c3ccc(S(=O)(=O)c4ccccc4Cl)c([N+](=O)[O-])c3)CC2)c1,8.2,-0.3,4.5,1.6,x,x,
CN(Cc1ccco1)S(=O)(=O)c1ccc2[nH]cc(C(=O)O)c(=O)c2c1,-0.5,-0.1,54.2*,0.8,29.7*,4.8,AS interf DR=>6.48
Cc1ccc(OCC(=O)N2CC3(C)CC2CC(C)(C)C3)c([N+](=O)[O-])n1 (centres undefined),6.3,0.2,51.5*,1.3,-8.5,-2.6,
Cc1ccnc(NC(c2ccc(C(C)(C)C)cc2)c2ccc3cccnc3c2O)c1 (centres undefined),18.7,-0.1,-8.8,-0.1,x,x,
Clc1cccc(CN2CCOCC2)c1Cl,2.2,0.4,60.0*,9.9*,-6.2,-8.0,GPR151 confirm=-0.1;GPR119 counter=5.9
O=C(NC(=S)NC(=O)c1ccccc1F)c1ccccc1F,9.6,-0.1,7.6,1.8,x,x,
CCCN(CC1CC1)C(=O)C1CCN(Cc2ccc(C)cc2)CC1,3.1,0.3,53.4*,5.2*,12.2,7.0,GPR151 confirm=-0.5;GPR119 counter=-2.0
Cc1nc2sc(C(c3ccccc3Cl)N3CCCC3)c(O)n2n1 (centres undefined),-2.8,0.1,-8.3,0.6,x,x,
Brc1c(OCCCN2CCNCC2)ccc2ccccc12,-18.4,-0.4,55.7*,17.5*,6.2,-1.5,GPR151 confirm=0.3;GPR119 counter=-5.2
C=CCNCCOCCOc1ccc(OCC)cc1,14.6,1.6,51.4*,6.0*,48.9*,7.4,AS interf DR=>6.48;GPR151 confirm=0.7;GPR119 counter=0.6
COc1ccc(CNC(=O)CCSC)cc1OC,1.5,0.1,-4.8,-0.7,x,x,
COC(=O)c1ccc(NC(=O)CN2CCC(Cn3c(C)nc4ccccc43)CC2)cc1,11.5,-0.1,67.8*,0.3,4.7,22.0,
CCCCSC1=C(C#N)C(=O)NCS1,-3.2,0.0,-4.0,-1.6,x,x,
Cc1nc2c(c(C)nn2-c2ccccc2)c(C)c1CCC(=O)O,1.3,0.0,2.0,0.9,x,x,
Cc1cc(C)c(S(=O)(=O)Nc2ccc(F)cc2)cc1C,-1.1,0.3,10.3,0.0,x,x,
O=C(OCc1ccccc1)N1CCN2C(=O)[C@@H]3CCCN3C(=O)[C@H]2C1,-4.8,0.1,2.0,0.8,x,x,
CCN1CCN(CC#CCOc2ccccc2OC)CC1,7.5,0.1,82.1*,9.7*,8.0,13.4,GPR151 confirm=-0.6;GPR119 counter=-10.3
COc1cccc(C(=O)NCc2nnc(SCC(=O)N3N=C(c4cccs4)CC3c3ccc(C)cc3)n2-c2ccccc2)c1 (centres undefined),6.7,-0.1,-12.2,0.6,x,x,
O=C1CCCN1CCCn1c(=S)[nH]c2cc3ccccc3cc2c1=O,0.7,0.1,65.8*,-0.8,0.2,16.6,
COc1ccc(CN2CCN(Cc3ccncc3)CC2)c(OC)c1OC,9.6,0.1,61.9*,0.0,-2.5,-0.7,
O=C(COC(=O)c1ccc(O)cc1)NC1CCCCC1,11.4,-0.1,58.5*,0.0,-2.5,4.7,
O=C(CC1C(=O)NCCN1Cc1ccc(F)cc1Cl)NC1(c2ccccc2)CC1 (centres undefined),15.2,0.0,4.2,1.6,x,x,
O=S(=O)(CCc1ccccc1)NCCc1ccsc1,-1.9,0.0,-28.3,-1.1,x,x,
CCOc1ccc(CN(CCc2ccc3c(c2)OCO3)Cc2cccnc2)cc1,3.6,-0.2,59.7*,0.7,-3.6,-4.3,
